pAkt inh: blocks phosphorylation of Akt; Neuro2A IGF-stimulated pAkt S473 HTRF, 20 min; hits give low values; activity change, % for hits at 50 µM; 360,000 tested, 0.32% active; AID 651550; in the data active = activity change below about -80%; inconclusive = mostly about -51% to -80%
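Neuro2A cells in DMEM with 0.5% FBS, overnight at 37 deg C, given compound at single 50 µM final, then IGF (6 nM final) for 20 min at 37 deg C. Lysed; phospho-Akt Ser473 by HTRF after 24 h, 665/615 ratio.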
MmCpn inh: inhibitors of Methanococcus maripaludis chaperonin TRiC (MmCpn); purified Mm-Cpn ATPase, ADP Transcreener TR-FRET; Potency, µM (doses to about 76.9 µM), hits mostly inhibitors; 330,000 tested, 0.031% active; AID 504842; note: nearly all actives have a fitted effect of over 80% in size
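Reaction buffer contained 30 mM Tris pH 7.4, 100 mM KCl, 5 mM MgCl2 and 1 mM DTT. Mm-CPN (25 nM final) hydrolysed 10 uM ATP over 30 min at 37°C; ADP was read by HTRF.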
CCT chaperon mod: modulators of cytosolic chaperonin (CCT/TRiC) activity. 360,000 tested, 0.3% active. activity change, % (no concentration beside the values), hits read low. AID 651819. purified chaperonin ATPase assay, HTRF ADP detection, 30 min; in the data active = activity change below about -30%
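TRiC (40 or 20 nM final, by batch activity) in 30 mM Tris pH 7.4, 100 mM KCl, 5 mM MgCl2, 1 mM DTT was treated with compound at 76 uM single dose, then 10 uM ATP, 30 min at 37 °C. ADP was read by HTRF Transcreener.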
Glioma ERSR ind: inducers of ER stress response in human glioma cells. Potency, µM, usual class: activators. 420,000 tested, 0.02% active. U87-MG GRP78 promoter luciferase reporter, 16 h; note: series mostly up to about 76 µM; nearly all actives have a fitted effect of over 35% in size
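Stably transfected U87-MG glioma cells carrying a GRP78-based luciferase sensor; 16 h compound incubation. Luminescence end-point read 10 min after Bright-Glo addition at room temperature.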
mIDH1 inhibitor: inhibitors of human mutant IDH1 R132H | O75874 | IDH1-R132H enzyme, NADPH consumption, diaphorase/resazurin fluorescence | 390,000 tested, 0.093% active | Potency, µM (top dose mostly 76.6 µM), usual class: inhibitors; note: nearly all actives have a fitted effect of over 65% in size
Target sequence (O75874 whole entry R132H, stated change not applied): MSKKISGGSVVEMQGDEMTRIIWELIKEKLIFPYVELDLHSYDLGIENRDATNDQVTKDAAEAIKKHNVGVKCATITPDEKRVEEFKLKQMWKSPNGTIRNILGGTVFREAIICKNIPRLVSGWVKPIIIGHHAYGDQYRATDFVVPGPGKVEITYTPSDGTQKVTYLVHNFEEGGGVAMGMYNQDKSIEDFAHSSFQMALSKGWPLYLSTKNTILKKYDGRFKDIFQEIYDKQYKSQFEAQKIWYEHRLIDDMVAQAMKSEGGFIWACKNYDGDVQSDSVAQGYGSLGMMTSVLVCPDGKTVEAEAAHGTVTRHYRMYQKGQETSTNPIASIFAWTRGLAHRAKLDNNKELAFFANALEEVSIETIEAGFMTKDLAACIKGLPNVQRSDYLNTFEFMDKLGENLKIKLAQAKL
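IDH1-R132H (0.5 ug/mL dispensed) in pH 7.5 Tris buffer was preincubated 30 min with compound, then given a substrate mix of 0.016 mM NADPH and 2 mM alpha-KG for 80 min at room temperature; remaining NADPH was read by diaphorase/resazurin fluorescence.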
GLS inh: inhibitors of human glutaminase (GLS). GLS enzymatic activity, qHTS titration. Potency, µM (series often up to 45.5 µM), hits mostly inhibitors. 410,000 tested, 0.21% active. AID 624170
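Human kidney-isoform GLS in 45 mM KH2PO4 pH 8.2, 0.02% Tween-20, with compound, started with 1mM L-Glutamine (added stock). Glutamate oxidase/HRP/Amplex red coupled fluorescence read at start and after 30 min at RT.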
IDH1 autofl: counter-screen for mutant IDH1 inhibitors: fluorescence interference | shares compounds with mIDH1 inhibitor | Resorufin detection reagent fluorescence interference, cell-free | inhibition of signal, % at 51.2 µM | 750 tested, under 10 active
IDH1 WT: inhibits human wild-type IDH1, mutant selectivity check; shares compounds with mIDH1 inhibitor; WT IDH1 enzyme, NADPH diaphorase/resazurin fluorescence; Potency, µM (series often up to 115 µM), most hits filed as inhibitors; 750 tested, 9% active; note: nearly all actives have a fitted effect of over 55% in size
Target sequence (O75874 whole entry, looked up): as the sequence (O75874 whole entry R132H, stated change not applied) above, with H132R counted along it
IDH1 R132H conf: inhibits human mutant IDH1 enzyme in cherrypick confirmation | shares compounds with mIDH1 inhibitor | IDH1 R132H enzyme, NADPH diaphorase/resazurin fluorescence | Potency, µM (series often up to 76.6 µM), usual class: inhibitors | 750 tested, 83% active | AID 624002; note: nearly all actives have a fitted effect of over 50% in size
Numbers stand for hits. An excerpt weighted towards active compounds, which were near 0.85% of everything screened. Unless noted, calls come from the whole dose curve; as a rule, active = well fitted curve in the direction sought with a large enough effect; inconclusive = small, poorly fitted or top-dose-only effect, or another doubt; inactive = no such curve, though single readings can be large; an effect the other way counts as inactive or inconclusive.

`CCOc1ccc(CCN2C(=O)C(=O)N([C@@H](Cc3ccc(O)cc3)CN3CCC[C@@H]3CN3C(=O)C(=O)NC[C@@H]3Cc3ccccc3)C[C@@H]2Cc2ccccc2)cc1` gave pAkt inh inactive, CCT chaperon mod inactive, Glioma ERSR ind inactive, mIDH1 inhibitor 31.6µM, GLS inh inactive, IDH1 autofl inactive, IDH1 WT inactive and IDH1 R132H conf 10µM.
CC(C)(CNC(=O)c1cnn(-c2ncc3c(n2)-c2ccccc2CCC3)c1C1CC1)N1CCOCC1 was read as Glioma ERSR ind inactive.
For Cc1cccc(CNC(=O)c2c3n(c(C)cc2=O)-c2ccccc2SC(c2sccc2C)C3)n1 (configuration not stated) the results were Glioma ERSR ind inactive.
`COc1cc(/C=C/C(=O)C2C(=O)C=C(C)OC2=O)cc(OC)c1O` (configuration not stated) gave pAkt inh inactive, MmCpn inh inactive, CCT chaperon mod inactive, Glioma ERSR ind inactive, mIDH1 inhibitor inactive and GLS inh inactive.
Screening Cc1oc(-c2ccccc2NS(C)(=O)=O)nc1CN(C)Cc1ccc(Cl)cc1 returned Glioma ERSR ind inactive.
`COc1cccc(CNC(=O)c2c(OC)cc(=O)n3c2CCN(C(=O)c2cc(C)ccc2C)CC3)c1` gave Glioma ERSR ind inactive.
`CCOC(=O)c1c(NC(=O)CN2CCOCC2)sc2c1CCCC2` gave pAkt inh inactive, MmCpn inh inactive, CCT chaperon mod inactive, Glioma ERSR ind inactive, mIDH1 inhibitor 26µM, GLS inh inactive, IDH1 autofl inactive, IDH1 WT inactive and IDH1 R132H conf 20µM.
Screening COC(=O)c1c(NC(C)=O)sc(Cc2ccccc2)c1C returned pAkt inh inactive, MmCpn inh inactive, CCT chaperon mod inactive, Glioma ERSR ind inactive, mIDH1 inhibitor inconclusive, GLS inh inactive, IDH1 autofl inactive, IDH1 WT inactive and IDH1 R132H conf 50.1µM.
Cc1nc2c(c(=O)n1CCC1=CCCCC1)c1nc3ccccc3nc1n2/N=C/c1ccccc1 was read as pAkt inh inactive, MmCpn inh inactive, CCT chaperon mod inactive, Glioma ERSR ind inactive, mIDH1 inhibitor inactive and GLS inh inactive.
Screening O=C(CN1CCN(c2ccccc2)CC1)N1CCc2ccccc21 returned pAkt inh inactive, MmCpn inh inactive, CCT chaperon mod inactive, Glioma ERSR ind inactive, mIDH1 inhibitor inactive and GLS inh inactive.
`COc1ccc(OC)c(CN2C[C@H](Sc3ccc(F)cc3)C[C@H]2C(=O)N(C)C)c1` gave Glioma ERSR ind inactive.
Screening CC(C)c1nc(SCC(=O)N2CCN(c3ccccc3)CC2)c2c(=O)n(C)c(=O)n(C)c2n1 returned pAkt inh inactive, MmCpn inh inactive, CCT chaperon mod inactive, Glioma ERSR ind inactive, mIDH1 inhibitor inactive and GLS inh inactive.
For CC(=O)N1CCc2c(sc3c2c(=O)n(-c2ccc(C)cc2)c(=O)n3Cc2c(F)cccc2Cl)C1 the results were Glioma ERSR ind inactive, mIDH1 inhibitor inconclusive, GLS inh inactive, IDH1 autofl inactive, IDH1 WT 35µM and IDH1 R132H conf 22µM.
For O=C1NC(=O)C(Cc2ccccc2F)(C2CCN(Cc3cccn3-c3cccnc3)CC2)N1 (configuration not stated) the results were Glioma ERSR ind inactive.
Cc1cccc(/C=N/Nc2cc(N3CCOCC3)nc(N3CCOCC3)n2)c1 was read as pAkt inh inactive, MmCpn inh inactive, CCT chaperon mod inactive, Glioma ERSR ind inactive, mIDH1 inhibitor inconclusive, GLS inh inactive, IDH1 autofl inactive, IDH1 WT inactive and IDH1 R132H conf 12.6µM.
`CC(=O)N1CCc2c(sc3c2c(=O)n(CCc2ccccc2)c(=O)n3Cc2ccccc2C)C1` gave Glioma ERSR ind inactive, mIDH1 inhibitor 13µM, GLS inh inactive, IDH1 autofl inactive, IDH1 WT inactive and IDH1 R132H conf 11µM.
`CCOC(=O)c1ccccc1NC(=O)c1ccc2c(SCC(=O)O)c3c(nc2c1)CCCC3` gave pAkt inh inactive, MmCpn inh inactive, CCT chaperon mod inactive, Glioma ERSR ind inactive, mIDH1 inhibitor 41.4µM, GLS inh inconclusive, IDH1 autofl inactive, IDH1 WT 70.8µM and IDH1 R132H conf 15.8µM.
Screening Cc1ccc(C2C3CSCC=C3C(C#N)=C(N)C2(C#N)C#N)cc1 (configuration not stated) returned pAkt inh inactive, MmCpn inh inactive, CCT chaperon mod inactive, Glioma ERSR ind inactive, mIDH1 inhibitor inconclusive, GLS inh inactive, IDH1 autofl inactive, IDH1 WT inactive and IDH1 R132H conf 39.8µM.
For O=C(NC1CCCC1)C(c1ccccc1)N(Cc1ccco1)C(=O)Cc1cccs1 (configuration not stated) the results were pAkt inh inactive, MmCpn inh inactive, CCT chaperon mod inactive, Glioma ERSR ind inactive, mIDH1 inhibitor inconclusive, GLS inh inactive, IDH1 autofl inactive, IDH1 WT inactive and IDH1 R132H conf 28µM.
`O=C(CCl)c1ccc(Cc2ncc(C(F)(F)F)cc2Cl)s1` gave pAkt inh inactive, MmCpn inh inactive, CCT chaperon mod inactive, Glioma ERSR ind inactive, mIDH1 inhibitor inconclusive, GLS inh inactive, IDH1 autofl inactive, IDH1 WT inconclusive and IDH1 R132H conf 22µM.
C=CCn1c(SCC(=O)N2CCCC2=O)nc2sc(CC)cc2c1=O was read as pAkt inh inactive, MmCpn inh inactive, CCT chaperon mod inactive, Glioma ERSR ind inactive, mIDH1 inhibitor inactive and GLS inh inactive.
Screening O=C(NCC(=O)N(Cc1ccco1)C(C(=O)NC1CCCC1)c1ccncc1)c1cccs1 (configuration not stated) returned pAkt inh inactive, MmCpn inh inactive, CCT chaperon mod inactive, Glioma ERSR ind inactive, mIDH1 inhibitor inactive and GLS inh inactive.
